ClpP mod – qHTS Assay for Activators of ClpP; Potency, µM (series often up to 57.5 µM), for inactives: at the highest dose activity change, negative = active; AID 651965, 2013; ATP-dependent Clp protease proteolytic subunit (Bacillus subtilis (strain 168)), P80244; 340,000 compounds, 1.9% hits; purified B. subtilis ClpP, FRET peptide cleavage, 20 min; active = well fitted falling curve with a large enough effect; inconclusive = small, poorly fitted or top-dose-only effect; inactive = no such curve, though single readings can be large or run the other way; also: the source files actives as falling curves though it sought activators and does not explain the sign; nearly all actives have a fitted effect of over 65% in size
Target sequence (P80244 whole entry, looked up): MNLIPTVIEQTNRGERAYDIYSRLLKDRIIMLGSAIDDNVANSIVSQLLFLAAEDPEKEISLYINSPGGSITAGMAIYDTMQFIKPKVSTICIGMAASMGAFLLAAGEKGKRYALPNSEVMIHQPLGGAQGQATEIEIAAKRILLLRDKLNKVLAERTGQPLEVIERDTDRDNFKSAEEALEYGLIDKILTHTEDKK
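Purified B. subtilis ClpP, 10 microg/mL final in Tris/HCl pH8 with KCl, BSA, glycerol and Tween-20, cleaved an Abz/nitrotyrosine-quenched decapeptide. Fluorescence (ex 320, em 430) was read at 0 and 20 min at room temperature. Delta was normalized to 5.8 microM ADEP and DMSO/no-enzyme controls.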
FUS suppressor – suppressors of FUS proteinopathy in yeast; S. cerevisiae FUS-expressing, growth rescue, OD600, 24 h; 390,000 compounds, 0.24% hits; AID 1347120; Potency, µM (series often up to 76.6 µM), most hits filed as activators;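 also: plate controls were DMSO vehicle for no effect and reference control for full effect; nearly all actives have a fitted effect of over 55% in size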
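Galactose (2%) drives FUS expression in yeast precultured in raffinose; seeding density OD 0.005. Test compounds incubated 24hr at 30C and 99% humidity before absorbance at 600 nm was measured.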
TDP-43 yeast inh – rescues yeast growth from TDP-43 toxicity | Potency, µM (doses to about 46.1 µM), inactives show at the top dose growth rescue (activation), most hits filed as activators | AID 652104 | TDP-43 expressing yeast growth rescue, BacTiter-Glo, 24 h | 410,000 compounds, 1.8% hits; also: % of control where 0% means no effect; nearly all actives have a fitted effect of over 50% in size
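Readout is BacTiter-Glo luminescence of cell growth, so inhibitors register as activators. TDP-43-expressing yeast at OD600=0.02 in galactose medium, after raffinose pregrowth to mid-log, were incubated with compound for 24 hr at 30 deg C.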
MmCpn inh – M. maripaludis TRiC chaperonin inhibition; purified Mm-Cpn ATPase, ADP Transcreener TR-FRET; Potency, µM (highest dose often 76.9 µM), without a hit: at the top dose activity, negative = inhibition, most hits filed as inhibitors; 330,000 compounds, 0.031% hits; also: % is scaled to controls: 0 for no effect and ±100 for the full control effect; nearly all actives have a fitted effect of over 80% in size
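ATPase read-out: TR-FRET ADP immunoassay (anti-ADP Eu cryptate vs ADP-d2), ex 320 nm, em 590/665 nm; signal drops as ADP forms. Enzyme 25 nM, ATP 10 uM, 30 min at 37°C after 10 min compound preincubation.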
aSyn yeast inh – inhibitors of alpha-synuclein toxicity in yeast; Yeast expressing alpha-synuclein, growth rescue, BacTiter-Glo, 24 h; Potency, µM (top dose mostly 46.1 µM), for the others: top-dose growth rescue (activation), hits mostly activators; 370,000 compounds, 0.14% hits; AID 652106; also: % of control where 0% means no effect; nearly all actives have a fitted effect of over 65% in size
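Readout is rescue of growth in alpha-synuclein-expressing yeast, so inhibitors of toxicity appear as activators. Growth after 24 hr at 30 deg C in galactose medium is quantified by luminescence.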
Abeta yeast res – restores growth of yeast expressing A-beta42 peptide. yeast expressing A-beta42, growth rescue, OD600, 48 h; response scale: 0% DMSO, 100% iron-clioquinol control. Potency, µM (series often up to 46.1 µM), hits mostly activators. 410,000 compounds, 0.063% hits. AID 1347071; also: nearly all actives have a fitted effect of over 55% in size
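Yeast growth medium received pinned compounds, then yeast cells expressing toxic A-beta were added; plates incubated at 30 C for 48 hr. Growth read as absorbance at 600 nm, normalized to DMSO and equimolar FeCl3 plus clioquinol controls.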
Numbers without * were called inactive; i = inactive; ? = inconclusive; . = no result shown. Most compounds without a hit are left out; they make up all but 3.6% or so of the library. Unless noted, calls follow the shape of the dose curve; as a rule, active = well fitted curve in the direction sought with a large enough effect; inconclusive = small, poorly fitted or top-dose-only effect, or another doubt; inactive = no such curve, though single readings can be large; an effect the other way counts as inactive or inconclusive. Potency is read from the fitted curve at half-maximal effect.

SMILES	ClpP mod	FUS suppressor	TDP-43 yeast inh	MmCpn inh	aSyn yeast inh	Abeta yeast res
Nc1cccnc1Sc1cccc(Cl)c1	?	i	18µM*	-3%	14%	i
CCCCCn1c(=O)[nH]c2cc(C(=O)NCCCN3CCCCC3)ccc2c1=O	28µM*	i	9%	1%	-5%	i
CC(Sc1nnc(NC2CCCCC2)s1)C(=O)Nc1ccc2c(c1)C(=O)c1ccccc1C2=O (stereo not drawn)	1%	?	35µM*	1%	2%	i
Cc1cccc(-n2nc(C)c3c2NC2=C(C(=O)CCC2)C3c2ccccn2)c1 (stereo not drawn)	-2%	i	16%	0%	-1%	i
Cc1cc(C)n(C(=O)c2ccc(NC(=O)C3COc4ccccc4O3)cc2)n1 (stereo not drawn)	35µM*	i	15%	.	-8%	i
CCOC(=O)c1cc(-c2ccc([N+](=O)[O-])cc2)nc2c1c(=O)[nH]c(=O)n2Cc1ccccc1	.	i	-3%	2%	-9%	i
CC(OC(=O)c1ccc(NS(=O)(=O)c2cccs2)cc1)C(=O)N(C)C1CCCCC1 (stereo not drawn)	.	32µM*	-6%	-3%	-3%	i
CC1CCCN(C(=O)CSc2c3c(nc4cc(Cl)ccc24)CCCC3)C1 (stereo not drawn)	-1%	i	18µM*	.	.	i
CC(C)CN1CCNC(=O)C1CC(=O)NCCc1ccc(C(F)(F)F)cc1 (stereo not drawn)	.	i	-14%	32µM*	-4%	i
COc1cc(NC(=O)CCc2c(C)nn(-c3ccc4nnc(C)n4n3)c2C)cc(OC)c1OC	-7%	i	13%	.	.	i
CC1Cc2ccccc2N1c1ncnc2nc[nH]c12 (stereo not drawn)	-3%	i	20µM*	-4%	-10%	i
CC(=O)Nc1ccc2c(c1)C(=O)N(C)[C@H]1CC[C@H](CC(=O)NCc3ccc(F)cc3)O[C@@H]1CO2	.	i	.	.	.	.
Cc1ccc2nc(N(Cc3cccnc3)C(=O)C3CCCCC3)sc2c1	-1%	i	5.6µM*	.	.	i
COC(=O)[C@@]12CCCCN1[C@H](c1ccc(-c3ccc(F)cc3)cc1)[C@@H]1C(=O)N(C)C(=O)[C@@H]12	-13%	i	13µM*	-2%	16%	i
O=C1[C@@H]2CSC(c3ccc(C(F)(F)F)cc3)N2C(=O)N1c1ccccc1 (stereo partly drawn)	-1%	i	13µM*	.	.	i
Cc1c(CCNS(=O)(=O)c2ccccc2)sc2nc(-c3ccc(Cl)cc3)nn12	-6%	i	3%	.	.	i
CCn1cc(CNC(=O)c2cc(-c3ccc(C)cc3)nc3ccc(Br)cc23)c(C)n1	-11%	i	14%	.	.	i
COc1ccc(-c2cn3c(C)c(C(=O)NCCN4CCOCC4)sc3n2)cc1	22µM*	.	-3%	-3%	5%	i
Cc1ccc(C(=O)Nc2ccccc2C(=O)OCc2cc(=O)n3nc(C(C)C)sc3n2)cc1	3%	i	12%	.	.	i
Brc1ccc[n+](CCC2CCCCC2)c1	0%	.	.	.	2%	.
COC(=O)CSc1nc2c(c(-c3ccco3)c1C#N)CCCC2	-13%	i	-15%	-5%	?	i
COc1ccc(NC(=O)c2nn(C)c3c2CSc2ccc(C)cc2-3)cc1OC	?	i	22µM*	.	.	i
COc1ccc(-c2nc3c4ccccc4ccn3c2Cc2ccsc2)cc1OC	5%	?	?	.	-7%	i
Oc1ccc(C2Nc3cccc4cccc(c34)N2)c(O)c1	32µM*	i	0%	0%	4%	i
Cc1nnc2c3ccccc3nc(N3CCN(c4cccc(Cl)c4)CC3)n12	-5%	i	25µM*	.	.	i
CCOc1ccc(CCNC(=O)CCc2nc(-c3ccc(C)cc3)no2)cc1OCC	-15%	i	-4%	-2%	4%	i
O=c1c2[nH]c3ccccc3c2ncn1Cc1ccccn1	28µM*	i	-1%	-1%	-8%	i
CCCCOC(=O)c1ccc(Nc2ncnc3[nH]ncc23)cc1	4%	i	7%	.	-14%	i

Screens as filed in PubChem.
